Experimental data published in PubChem BioAssay AID1159580 (chemical genetic matrix, 2015).
Out of some 5,500 compounds screened, about 2,000 (36%) were called active. Not shown: some 18% with an inconclusive outcome. Cut-off read from the data, not from the text of the source: active = normalized growth mostly below about 0.91 (no sharp cut-off); inconclusive = no clear call, values can overlap the other calls; inactive = mostly above about 0.92. This is one part of the list.

Test: chemical genetic growth profiling, strain panel (AID 1159580);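 note: tested at 20 µM; growth read once vehicle control cultures reached saturation at 30 °C; 1 = growth at the plate median or of vehicle wells; lower values mean less growth of the strain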
Details: S. cerevisiae deletion strains, growth OD
[1] = locus YAR019C, strain CDC15, hits give low values
[2] = locus YBL105C, strain PKC1, hits give low values
[3] = locus YBR135W, strain CKS1, hits give low values
[4] = locus YBR136W, strain MEC1, hits give low values
[5] = locus YBR160W, strain CDC28, hits give low values
[6] = locus YDL017W, strain CDC7, hits give low values
[7] = locus YDL028C, strain MPS1, hits give low values
[8] = locus YDL101C, strain DUN1, hits give low values
[9] = locus YDL108W, strain KIN28, hits give low values
[10] = locus YDL132W, strain cdc53, hits give low values
[11] = locus YDL214C, strain PRR2, hits give low values
[12] = locus YDR052C, strain DBF4, hits give low values
[13] = locus YDR054C, strain cdc34, hits give low values
[14] = locus YDR226W, strain ADK1, hits give low values
[15] = locus YDR477W, strain SNF1, hits give low values
[16] = locus YER123W, strain YCK3, hits give low values
[17] = locus YER133W, strain GLC7, hits give low values
[18] = locus YFL009W, strain cdc4, hits give low values
[19] = locus YFL029C, strain CAK1, hits give low values
[20] = locus YFR003C, strain YPI1, hits give low values
[21] = locus YFR019W, strain FAB1, hits give low values
[22] = locus YFR028C, strain CDC14, hits give low values
[23] = locus YGR040W, strain KSS1, hits give low values
[24] = locus YGR052W, strain FMP48, hits give low values
[25] = locus YGR092W, strain DBF2, hits give low values
[26] = locus YHR030C, strain SLT2, hits give low values
[27] = locus YHR079C, strain IRE1, hits give low values
[28] = locus YHR082C, strain KSP1, hits give low values
[29] = locus YHR205W, strain SCH9, hits give low values
[30] = locus YIL147C, strain SLN1, hits give low values
[31] = locus YJL095W, strain BCK1, hits give low values
[32] = locus YJL128C, strain PBS2, hits give low values
[33] = locus YJL157C, strain FAR1, hits give low values
[34] = locus YJR016C, strain ILV3, hits give low values
[35] = locus YJR066W, strain TOR1 (second series), hits give low values
[36] = locus YJR066W, strain TOR1, hits give low values
[37] = locus YKL048C, strain ELM1, hits give low values
[38] = locus YKL067W, strain YNK1, hits give low values
[39] = locus YKL101W, strain HSL1, hits give low values
[40] = locus YKL193C, strain SDS22, hits give low values
[41] = locus YKL203C, strain TOR2, hits give low values
[42] = locus YLR113W, strain HOG1, hits give low values
[43] = locus YLR133W, strain CKI1, hits give low values
[44] = locus YLR403W, strain SFP1, hits give low values
[45] = locus YML070W, strain DAK1, hits give low values
[46] = locus YMR001C, strain CDC5, hits give low values
[47] = locus YMR205C, strain PFK2 (second series), hits give low values
[48] = locus YMR277W, strain FCP1, hits give low values
[49] = locus YNL006W, strain LST8, hits give low values
[50] = locus YNL020C, strain ARK1, hits give low values
[51] = locus YNL161W, strain CBK1, hits give low values
[52] = locus YNL183C, strain NPR1, hits give low values
[53] = locus YNL207W, strain RIO2, hits give low values
[54] = locus YNL222W, strain SSU72, hits give low values
[55] = locus YNL307C, strain MCK1 (second series), hits give low values
[56] = locus YOL078W, strain AVO1, hits give low values
[57] = locus YOL136C, strain PFK27, hits give low values
[58] = locus YOR061W, strain CKA2, hits give low values
[59] = locus YOR119C, strain RIO1, hits give low values
[60] = locus YOR231W, strain MKK1, hits give low values
[61] = locus YOR329C, strain SCD5, hits give low values
[62] = locus YPL031C, strain PHO85, hits give low values
[63] = locus YPL153C, strain RAD53, hits give low values
[64] = locus YPL204W, strain HRR25, hits give low values
[65] = locus YPL209C, strain IPL1, hits give low values
[66] = locus YPL256C, strain CLN2, hits give low values
[67] = locus YPR025C, strain CCL1, hits give low values
[68] = locus YPR106W, strain ISR1, hits give low values
[69] = locus YPR111W, strain DBF20, hits give low values
[70] = strain NNK1, hits give low values
[71] = strain TSCII, hits give low values

Measured: normalized growth

O=C(NNc1ccccc1)c1cc(-c2ccc(Cl)cc2)oc1C(F)(F)F
inactive: [1] 0.947 | [2] 0.952 | [3] 0.934 | [4] 0.952 | [5] 0.942 | [6] 0.949 | [7] 0.957 | [8] 0.973 | [9] 0.95 | [10] 0.953 | [11] 0.714 | [12] 0.956 | [13] 0.94 | [14] 0.951 | [18] 0.958 | [19] 0.943 | [20] 0.958 | [21] 0.779 | [22] 0.942 | [27] 0.541 | [29] 0.624 | [30] 0.96 | [32] 0.975 | [33] 0.75 | [34] 0.95 | [35] 0.66 | [40] 0.954 | [46] 0.942 | [48] 0.953 | [49] 0.96 | [51] 0.944 | [52] 0.697 | [53] 0.959 | [54] 0.931 | [56] 0.952 | [57] 0.727 | [58] 0.795 | [61] 0.957 | [65] 0.926 | [67] 0.951 | [68] 0.933 | [69] 0.931 | [70] 0.939 | [71] 0.95
active: [15] 0.615 | [16] 0.522 | [17] 0.629 | [23] 0.622 | [24] 0.38 | [25] 0.434 | [26] 0.289 | [28] 0.5 | [31] 0.293 | [36] 0.456 | [37] 0.762 | [38] 0.686 | [39] 0.521 | [41] 0.636 | [42] 0.234 | [43] 0.678 | [44] 0.653 | [45] 0.465 | [47] 0.667 | [50] 0.683 | [55] 0.549 | [59] 0.684 | [60] 0.46 | [62] 0.443 | [63] 0.339 | [64] 0.58 | [66] 0.492

O=C(Nc1ccncc1)c1cc(-c2ccccc2)oc1C(F)(F)F
inactive: [1] 0.99 | [2] 0.985 | [3] 0.991 | [4] 0.988 | [5] 0.983 | [6] 0.991 | [7] 0.993 | [8] 0.992 | [9] 0.991 | [10] 0.979 | [11] 0.953 | [12] 0.989 | [13] 0.981 | [14] 0.989 | [15] 0.973 | [16] 0.946 | [17] 0.976 | [18] 0.99 | [19] 0.984 | [20] 0.99 | [21] 0.993 | [22] 0.984 | [23] 0.962 | [24] 1 | [25] 0.949 | [26] 1 | [27] 0.941 | [28] 1.01 | [29] 0.998 | [30] 0.994 | [31] 0.991 | [32] 0.958 | [33] 0.952 | [34] 0.988 | [35] 0.937 | [36] 1.03 | [37] 0.976 | [38] 0.968 | [39] 0.977 | [40] 0.988 | [41] 1.04 | [43] 0.975 | [44] 0.987 | [45] 0.951 | [46] 0.996 | [47] 0.973 | [48] 0.993 | [49] 0.992 | [50] 0.985 | [51] 0.982 | [52] 0.965 | [53] 0.98 | [54] 0.977 | [55] 0.976 | [56] 0.988 | [57] 0.953 | [58] 0.991 | [59] 1.03 | [60] 0.908 | [61] 0.998 | [62] 0.964 | [63] 0.959 | [64] 0.953 | [65] 0.976 | [66] 0.868 | [67] 0.99 | [68] 0.979 | [69] 0.98 | [70] 0.993 | [71] 0.989
active: [42] 0.843
